Sampled rows, rich in hits. Any-hit rate of the full collection: about 9.5%.
NS1 inh: influenza NS1 inhibition. Potency, µM (series often up to 46.1 µM), for inactives: at the highest dose activity, positive = more growth. actives 0.4% (n = 270,000). AID 2326; also: actives are rising curves; nearly all actives have a fitted effect of over 50% in size
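Compounds were scored for reversing the slow growth caused by influenza A NS1 in S. cerevisiae, measured by optical density at 600 nm. Assay medium contained 2% galactose at pH 6.0; NS1-free yeast of the same strain were the positive control.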
Pf growth 96h: P. falciparum growth inhibition at 96 hours. P. falciparum luciferase reporter growth, 96 h. Potency, µM (titrated, usually from 28.7 µM), for the others: at the highest dose activity change, negative = inhibition, hits mostly inhibitors. actives 6.9% (n = 320,000). AID 504834; active = well fitted inhibition curve with a large enough effect; inconclusive = small, poorly fitted or top-dose-only effect, or another doubt; inactive = no such curve, though single readings can be large or run the other way; also: % is scaled to controls: 0 for no effect and ±100 for the full control effect
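Luminescence readout: decreased luciferase signal marks inhibited growth of reporter-expressing P. falciparum in infected red cells (2% hematocrit, 0.05% parasitemia final), exposed to compound two generations (96 h, 37 C, 5% CO2).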
SARS PLpro yeast: blocks SARS-CoV papain-like protease in a yeast assay; S. cerevisiae expressing SARS-CoV PLpro, growth rescue; Potency, µM (series often up to 32.9 µM), without a hit: at the highest dose activity, positive = growth rescue, hits mostly activators; actives 0.19% (n = 330,000); AID 485353; also: 0% is about no effect; nearly all actives have a fitted effect of over 55% in size
Pf growth 48h: P. falciparum growth inhibition at 48 hours (one generation); P. falciparum luciferase growth in erythrocytes, 48 h; Potency, µM (highest dose often 28.7 µM), without a hit: at the top dose activity change, negative = inhibition, most hits filed as inhibitors; actives 5.9% (n = 310,000); active = well fitted inhibition curve with a large enough effect; inconclusive = small, poorly fitted or top-dose-only effect, or another doubt; inactive = no such curve, though single readings can be large or run the other way; also: % is scaled to controls: 0 for no effect and ±100 for the full control effect
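Luciferase-expressing P. falciparum in infected erythrocytes (2% hematocrit, 0.1% parasitemia final) in RPMI 1640/0.5% Albumax were exposed to compound for 48 hours at 37 C, 5% CO2; growth read as luminescence.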
RE007 growth inh: less growth of the S. pombe RE007 Vpr strain; S. pombe RE007 Vpr strain, BacTiter-Glo ATP luminescence, 24 h; Potency, µM (top dose mostly 92.2 µM), for inactives: at the highest dose activity change, negative = less growth, actives largely listed as inhibitors; actives 0.21% (n = 360,000); active = well fitted falling curve with a large enough effect; inconclusive = small, poorly fitted or top-dose-only effect; inactive = no such curve, though single readings can be large or run the other way; also: % is scaled to controls: 0 for no effect and ±100 for the full control effect; nearly all actives have a fitted effect of over 50% in size
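Fission yeast strain RE007, carrying one chromosomally integrated HIV-1 vpr copy, was seeded at OD 0.01 in PMG+AL medium with 23 nL pinned compound. After 24 h at 30 °C and 99% humidity, viability was read by BacTiter-Glo luminescence.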
* marks the source's active call; other numbers are inactive results; i = inactive; ? = inconclusive; . = no result shown; [ ] = dose if it differs, or a comment. Unless noted, calls follow the shape of the full dose curve. Potency is read from the fitted curve at half-maximal effect.

SMILES	NS1 inh	Pf growth 96h	SARS PLpro yeast	Pf growth 48h	RE007 growth inh
O=C(NCc1cccc2ccccc12)c1cccs1	.	39.0%	0.5%	43.3%	?
COc1cccc(/C=N/Nc2ncnc3scc(-c4ccccc4)c23)c1O	-17.2%	2.33µM*	?	2.94µM*	?
CCC(C)(C)NC(=O)C(c1cccc(OC)c1OC)N(CCOC)C(=O)CCC(=O)Nc1cc(C)on1 (stereo unspecified)	-1.8%	10.4µM*	0.8%	2.9%	-5.3%
Cc1ccc(/C=C/S(=O)(=O)NCCC(=O)NCc2ccccc2F)cc1	.	.	2.0%	.	3.8%
NS(=O)(=O)c1cccc(NC(=O)CSc2nnc3n2CCCCC3)c1	.	.	-2.7%	.	-11.0%
CCN(CC)CCOC(=O)c1ccc(N/C=C(/C#N)c2nc(-c3cc4ccccc4oc3=O)cs2)cc1	-1.5%	0.147µM*	-1.7%	0.0828µM*	-5.0%
O=S1(=O)N=C(Nc2ccc(O)c(CN3CCCCC3)c2)c2ccccc21	2.1%	?	3.2%	1.47µM*	7.2%
CN(Cc1ccc2nonc2c1)Cc1nc(CC2CC2)no1	1.6%	2.33µM*	-0.3%	38.5%	2.8%
CCOc1ccccc1N(CC)C(=O)c1ccc2c(=O)n3c(nc2c1)CCCCC3	6.0%	11.7µM*	1.9%	?	-3.1%
CCc1ccc2[nH]c(=O)c(CN(Cc3ccc4c(c3)OCO4)C(=O)c3ccco3)cc2c1	10.3%	1.1%	2.3%	?	28.2%
Cc1ccc(NC(=O)CN(C)C(=O)Cc2c[nH]c3ccccc23)cc1	.	.	4.3%	.	-12.5%
Cc1ccc(C)c(S(=O)(=O)N2CCC(c3nc4c(nnn4Cc4ccc(F)cc4)c(=O)[nH]3)CC2)c1	?	67.8%	0.9%	?	-2.1%
S=c1[nH]c(-c2ccccc2)cn1/N=C/c1cccs1	14.3%	11.7µM*	-0.6%	?	-2.1%
CC(C)Oc1ccc(S(=O)(=O)N2CCOCC2)cc1NC(=O)c1ccc(N2CCCC2=O)cc1	-6.9%	1.31µM*	-0.5%	4.15µM*	-7.9%
Cc1cccc(NC(=O)Cn2c(O)c(N=NC(N)=S)c3ccccc32)c1	3.5%	14.7µM*	1.1%	-9.8%	9.6%
CCOc1ccc(CNS(=O)(=O)c2cc(CN3C(=O)c4cccnc4C3=O)ccc2OC)cc1	-7.6%	?	-4.7%	10.8%	5.4%
OCCN1CCN(c2ncnc3sc(-c4ccccc4)cc23)CC1	.	-15.7%	0.7%	1.6%	15.1%
COc1cc(C)ccc1OCc1cc(C(=O)N(C)CCCN2CCOCC2)no1	-7.9%	?	1.3%	2.5%	-4.7%
C#CCOCCOCCOCCNc1nc(N2CCN(C(=O)[C@H]([C@@H](C)CC)n3cc(CCCN=C(N)N)nn3)CC2)nc(N2CCN(C(=O)[C@H](CCCCN)n3cc(CCC(=O)O)nn3)CC2)n1	6.1%	-0.3%	7.9%	6.9%	-5.6%
COc1c(C)cc(C(O)c2ncc(-c3ccc(C(F)(F)F)cc3)[nH]2)cc1C (stereo unspecified)	.	.	.	.	0.5%[18.4 µM]
COCCNC(=O)c1ccc2c(=O)n(Cc3ccco3)c(SCC(=O)NC3CCCC3)nc2c1	-3.5%	11.7µM*	10.2%	.	?
COc1ccc(NC(=O)/C(C#N)=C/c2ccc(OCCN3CCOCC3)c(OC)c2)c(OC)c1	15.1%	13.1µM*	-4.1%	-6.1%	14.6%
CN1CCN(c2c(F)cc3c(=O)c(C(=O)O)cn(CCF)c3c2F)CC1	.	-4.1%	2.9%	-0.2%	.
Oc1ccc(-c2nc3ncccn3c2Nc2ccc3c(c2)OCO3)cc1	4.4%	-1.1%	3.1%	?	-6.2%
CCN1CCN(c2ccc(S(=O)(=O)N3CCCCC3)cc2NC(=O)c2cc3ccccc3o2)CC1	.	2.08µM*	3.7%	4.15µM*	0.7%
SMILES	NS1 inh	Pf growth 96h	SARS PLpro yeast	Pf growth 48h	RE007 growth inh
O=C(Cn1nc(C(F)(F)F)c2c1CCC2)Nc1ccccc1C(F)(F)F	-4.1%	i	3.3%	-23.7%	3.0%
COc1cccc(N2C(=NC(=O)C3CCCO3)SC3CS(=O)(=O)CC32)c1 (stereo unspecified)	6.2%	?	3.7%	-56.1%	-2.7%
Cn1cnnc1Sc1nc([N+](=O)[O-])nn1C	4.6%	49.0%	-0.2%	10.8%	20.0%
Cc1ccc(C2C(C#N)=C(N)N(N(C)C)C3=C2C(=O)CCC3)cc1 (stereo unspecified)	13.8%	-11.4%	7.1%	-9.2%	-15.3%
CCOc1cc(C2C(C(=O)O)c3cc(OCC)c(OCC)cc3C(=O)N2C)ccc1O (stereo unspecified)	0.5%	11.7µM*	3.7%	-6.8%	3.6%
CC(=O)Nc1nc(NC(C)=O)c2[nH]c(CO)nc2n1	-0.7%	.	.	.	.
Cc1ccc(NCc2nnc(SCC(N)=O)n2CC2CCCO2)c(C)c1 (stereo unspecified)	-17.1%	13.1µM*	17.6%	-8.9%	12.3%
CN(Cc1ccccc1)CC(O)COc1ccc(CNCCc2cccnc2)cc1 (stereo unspecified)	1.5%	1.4%	0.3%	5.22µM*	-2.2%
CC(C(=O)NC(N)=O)N1C(=O)NC(c2ccccc2)(c2ccccc2)C1=O (stereo unspecified)	3.1%	24.5%	0.7%	-2.6%	-9.5%
CCN(CC)S(=O)(=O)c1cc(NC(=O)CNc2cccc(S(=O)(=O)N3CCCC3)c2)ccc1C	.	?	2.5%	11.7µM*	-0.2%
Nc1nc(Nc2ccccc2)nc(NC2CCCCC2)c1[N+](=O)[O-]	12.1%	13.1µM*	-8.0%	?	-2.6%
COc1ccc(Cl)cc1NC(=O)CN(C)C(=O)Cc1ccc(-c2ccccc2)cc1	.	?	-7.0%	?	-0.5%
CN(CCc1ccccc1)C(=O)c1ccc(NC(=O)Cc2ccc(NC(=O)C3CCN(C(=O)c4ccccc4)CC3)cc2)cc1	.	.	.	.	-1.3%
O=S(=O)(NC1CCCCC1N1CCN(c2cccc(Cl)c2)CC1)c1ccccc1 (stereo unspecified)	-17.2%	-5.8%	-14.1%	14.7µM*	-0.1%
COc1ccc(OC)c(NC(=O)COC(=O)C2CCCCC2)c1	.	.	13.3%	.	2.4%
COc1ccc(N2CCN(C(c3cccs3)C(C)NC(=O)C(=O)N3CCCCC3)CC2)cc1 (stereo unspecified)	-14.9%	11.7µM*	6.6%	?	-12.4%
CCCCCCSc1ccc([C@H]2N[C@@](Cc3ccccc3)(C(=O)OC)[C@H]3C(=O)N(CC)C(=O)[C@@H]23)cc1	.	0.465µM*	0.7%	0.828µM*	3.0%
CS(=O)(=O)N1CCC(C(=O)Nc2cc(Cl)cc(Cl)c2)CC1	.	-2.2%	-0.1%	21.9%	8.4%
N/C(CSc1ccc(Cl)cc1)=N\NC(=O)c1ccncc1	-2.3%	-16.0%	0.5%	-13.3%	-0.1%
COc1cc(-c2nc3cnccn3c2Nc2ccccc2)ccc1O	-30.7%	5.22µM*	-4.9%	?	-8.2%
Cc1ccc(S(=O)(=O)/N=C(\CCl)N2CCOCC2)cc1	-15.1%	?	-33.7%	13.1µM*	.
COc1ccc(CN2C(=O)C(CC(=O)NC3CCCCC3)CC(C(=O)N(C(C)C)C(C)C)=C2C)cc1 (stereo unspecified)	.	.	.	.	-2.7%
O=C(c1cc(COc2ccc(F)cc2Cl)on1)N1CCCCC1c1cccnc1 (stereo unspecified)	-16.5%	?	-9.5%	?	-3.5%

From PubChem
